Inconclusive results are not listed. Entries that show only a call come without a potency. A number with no mark means an inactive call. The source made the active and inactive calls. Calls come from the whole dose curve; as a rule, active = well fitted curve in the direction sought with a large enough effect; inconclusive = small, poorly fitted or top-dose-only effect, or another doubt; inactive = no such curve, though single readings can be large; an effect the other way counts as inactive or inconclusive.
How the values were obtained:
[1] = system: NIH3T3; assay: qHTS assay to identify novel small-molecules to repurpose for Merkel cell carcinoma treatment (AID 1296009); settings: MCC and control cell lines, CellTiter-Glo viability, 72 h; series mostly up to 44.8 µM; note: nearly all actives have a fitted effect of over 60% in size
Outline: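 qHTS format: cells treated with library compounds in DMSO across 8 (NPC) or 11 (MIPE) concentrations. Readout after 72 hr at 37 degree celsius was CellTiter-Glo luminescence.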

[2] = system: C33A; assay: Primary qHTS to identify gynecologic anti-cancer compounds using libraries of approved drugs and bioactive compounds (AID 1345084); settings: Gynecologic cancer cell panel viability, ATPlite luminescence, 48 h; series mostly up to 57.5 µM; note: nearly all actives have a fitted effect of over 55% in size; note: potency is the fitted concentration of half-maximal effect
Outline: (§1)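 Measured: luminescence after ATPlite addition (15 min, RT). Exposure: 48 h, 37 C, 5% CO2.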

[3] = system: CAOV3; assay: as above; settings: Gynecologic cancer cell panel viability, ATPlite luminescence, 48 h; series mostly up to 57.5 µM
Outline: as §1

[4] = system: CASKI; assay: as above; settings: Gynecologic cancer cell panel viability, ATPlite luminescence, 48 h; series mostly up to 57.5 µM
Outline: as §1

[5] = system: Es-2; assay: as above; settings: Gynecologic cancer cell panel viability, ATPlite luminescence, 48 h; series mostly up to 57.5 µM
Outline: as §1

[6] = system: HeLa; assay: as above; settings: Gynecologic cancer cell panel viability, ATPlite luminescence, 48 h; series mostly up to 57.5 µM
Outline: as §1

[7] = system: Hek293T; assay: as above; settings: Gynecologic cancer cell panel viability, ATPlite luminescence, 48 h, control line for the selectivity index; series mostly up to 57.5 µM
Outline: as §1

[8] = system: JEG-3; assay: as above; settings: Gynecologic cancer cell panel viability, ATPlite luminescence, 48 h; series mostly up to 57.5 µM
Outline: as §1

[9] = system: OV90; assay: as above; settings: Gynecologic cancer cell panel viability, ATPlite luminescence, 48 h; series mostly up to 57.5 µM
Outline: as §1

[10] = system: PA-1; assay: as above; settings: Gynecologic cancer cell panel viability, ATPlite luminescence, 48 h; series mostly up to 57.5 µM
Outline: as §1

Row | SMILES | Potency [1] | Potency [2] | Potency [3] | Potency [4] | Potency [5] | Potency [6] | Potency [7] | Potency [8] | Potency [9] | Potency [10]
1 | Nc1c(S(=O)(=O)c2ccccc2)c2nc3ccccc3nc2n1-c1ccc(F)cc1 | inactive | inactive | inactive | inactive | inactive | inactive | inactive | inactive | inactive | inactive
2 | COc1cc(O)cc(OC2OC(CO)C(O)C(O)C2O)c1 (configuration not stated) | inactive | inactive | inactive | inactive | inactive | inactive | inactive | inactive | inactive | inactive
3 | COC(=O)c1cc(Br)cnc1N1CCC(NC2CCCCC2)C(O)C1 (configuration not stated) | inactive | inactive | inactive | inactive | inactive | inactive | inactive | inactive | inactive | inactive
4 | CCC(CC)C(=O)OC12C(OC(=O)C(C)C)C(C)C3(O)C(C=C(CO)CC4(O)C(=O)C(C)=CC43)C1C2(C)C (configuration not stated) | inactive | inactive | inactive | inactive | 70.8 nM (active) | inactive | inactive | inactive | – | inactive
5 | COc1cc(/C=C2\CC[C@H]3COC[C@@H](c4cc(F)c(F)c(F)c4)N3C2=O)ccc1-n1cnc(C)c1 | inactive | inactive | inactive | inactive | inactive | inactive | inactive | inactive | inactive | inactive
6 | CCOc1ccc(CCNC(=O)c2cc3sc(Cl)cc3n2C)cc1OCC | inactive | inactive | inactive | inactive | inactive | inactive | inactive | inactive | inactive | inactive
7 | C/C=C/C=C/C(=O)O[C@@H]1C=C2COC(=O)[C@]2(O)[C@@]2(C)CCCC(C)(C)[C@H]12 | inactive | inactive | inactive | inactive | inactive | inactive | inactive | inactive | inactive | inactive
8 | CCC(C)C1NC(=O)C(Cc2ccccc2)NC(=O)C(CCCCCC(=O)C(O)CO)NC(=O)C2CCCCN2C1=O (configuration not stated) | inactive | inactive | – | inactive | inactive | inactive | inactive | inactive | – | –
9 | CC#CCn1c(N2CCCC(N)C2)nc2c1c(=O)n(Cc1nc(C)c3ccccc3n1)c(=O)n2C (configuration not stated) | inactive | inactive | inactive | inactive | inactive | inactive | inactive | inactive | inactive | inactive
10 | Cc1cc(F)ccc1[C@H]1C[C@@H](N2CCN3C(=O)CC[C@H]3C2)CCN1C(=O)N(C)[C@H](C)c1cc(C(F)(F)F)cc(C(F)(F)F)c1 | inactive | inactive | inactive | inactive | inactive | inactive | – | inactive | inactive | inactive
11 | CC[N+]1(C/C2=C/CCCCCC2)CCC(NC(=O)C2c3cc(Cl)ccc3Oc3ccc(Cl)cc32)CC1 (configuration not stated) | inactive | inactive | inactive | inactive | inactive | inactive | inactive | inactive | inactive | inactive
12 | C=C1[C@H]2CC[C@H](C(=O)O)[C@@]23CC[C@H](C3)C1(C)C | inactive | inactive | inactive | – | inactive | inactive | inactive | inactive | inactive | inactive
13 | Cn1cc(C2=C(c3coc4ccccc34)C(=O)NC2=O)c2cc(Br)ccc21 | inactive | inactive | inactive | inactive | inactive | inactive | inactive | – | inactive | inactive
14 | CC#C[C@@H](CC(=O)O)c1ccc(OCc2ccc(CN3CCC4(C=Cc5ccccc54)CC3)s2)cc1 | inactive | inactive | inactive | inactive | inactive | inactive | inactive | inactive | inactive | inactive
15 | COc1cc2ncnc(Nc3ccc(F)c(Cl)c3)c2cc1O | inactive | inactive | inactive | inactive | inactive | inactive | inactive | inactive | – | inactive
16 | CC(C)(O)C1CC(=O)C2(C)C(CCC3(C)C(c4ccoc4)OC(=O)C4OC432)C12CCC(=O)OC2 (configuration not stated) | inactive | inactive | inactive | inactive | inactive | inactive | inactive | – | inactive | –
17 | C/C=C(\C)C(=O)OC1C=C(C)CC(OC(=O)c2ccc(O)cc2)C2C1(C)CCC2(O)C(C)C (configuration not stated) | inactive | inactive | inactive | inactive | inactive | inactive | inactive | inactive | inactive | inactive
18 | CCC(C)/C=C(C)/C=C/C1=CC2=C(Cl)C(=O)C(C)(OC(C)=O)C(=O)C2(O)C(OC)O1 (configuration not stated) | inactive | inactive | inactive | inactive | inactive | inactive | – | inactive | inactive | inactive

Row | SMILES | Potency [1] | Potency [2] | Potency [3] | Potency [4] | Potency [5] | Potency [6] | Potency [7] | Potency [8] | Potency [9] | Potency [10]
19 | C=C1CCC2C(C)(C(=O)O)CCCC2(C)C1CCC1=CCOC1=O (configuration not stated) | inactive | inactive | inactive | inactive | inactive | inactive | inactive | inactive | inactive | inactive
20 | C=CCCN1CCC2(CC1)CN(C(=O)c1c(F)cccc1F)c1ccc(Cl)cc12 | inactive | inactive | – | inactive | inactive | inactive | inactive | inactive | inactive | inactive
21 | COc1cc2nc(N3CCN(C(=O)COc4c(OC)cccc4C(C)C)CC3)nc(N)c2cc1OC | inactive | inactive | – | inactive | inactive | inactive | inactive | inactive | inactive | inactive
22 | COC(=O)CC[C@@H](C)C1CCC2C3CCC4C[C@H](OC(C)=O)CCC4(C)C3C[C@H](O)C21C (some centres not stated) | inactive | inactive | inactive | inactive | inactive | inactive | inactive | inactive | inactive | inactive
23 | Cc1nnc(-c2ccc(-c3ccc(C(=O)Nc4ccc(O)c(N5CCN(C)CC5)c4)cc3)c(C)c2)o1 | inactive | inactive | inactive | inactive | inactive | inactive | inactive | inactive | inactive | inactive
24 | CN1CCc2cc3c(cc2C(=O)Cc2cc4c(cc2C1)OCO4)OCO3 | inactive | inactive | inactive | inactive | inactive | inactive | inactive | inactive | inactive | inactive
25 | COc1ccccc1N1CCN(c2ncnc3n[nH]c(Br)c23)CC1 | inactive | inactive | inactive | inactive | inactive | – | inactive | inactive | inactive | inactive
26 | CCOc1ccc(S(=O)(=O)N2CCCCCC2)c2ccccc12 | inactive | inactive | inactive | inactive | inactive | inactive | inactive | inactive | inactive | inactive
27 | C=C1C(=O)OC2C1CCC1(C)C(O)CC=C(C)C21 (configuration not stated) | inactive | inactive | inactive | inactive | inactive | inactive | inactive | inactive | inactive | inactive
28 | CC(C)c1cc(-c2ccc(F)c3ccccc23)nc(N)n1 | inactive | inactive | inactive | inactive | inactive | inactive | inactive | inactive | inactive | inactive
29 | C1=Cc2ccccc2C(=C2CCN(CCCCc3nn[nH]n3)CC2)c2ccccc21 | inactive | inactive | inactive | inactive | inactive | inactive | inactive | inactive | inactive | inactive
30 | CCn1c(-c2nonc2N)nc2c(C#CCO)ncc(OCCCN)c21 | inactive | inactive | – | 25.1 µM (active) | inactive | inactive | – | – | – | –
31 | CC1(C)CCC(C)(C)c2cc(C#Cc3ccc(C(=O)O)cc3)ccc21 | inactive | inactive | inactive | – | inactive | inactive | inactive | inactive | inactive | inactive
32 | CNCCC(c1cccs1)c1ccc(O)c2ccccc12 (configuration not stated) | inactive | inactive | inactive | inactive | inactive | inactive | inactive | – | – | inactive
33 | COc1ccc(CCN(C)CCCOc2nsc(-c3ccccc3)n2)cc1OC | inactive | inactive | inactive | inactive | inactive | inactive | inactive | inactive | inactive | inactive
34 | Cc1cc(NC(=O)NCCN2CCC(O)(Cc3ccccc3)CC2)c2ccccc2n1 | inactive | inactive | inactive | inactive | inactive | inactive | inactive | inactive | inactive | inactive
35 | Cc1cc(C(=O)Cn2cc(C#N)ccc2=O)c(C)n1Cc1ccccc1 | inactive | inactive | inactive | inactive | inactive | inactive | – | inactive | inactive | inactive

Source: PubChem BioAssay (NCATS)
